Sampled rows, rich in hits. Any-hit rate of the full collection: about 9.9%.
Tau fibril FP = tau fibrillization inhibition (FP) | P10636 | K18 P301L tau heparin fibrillization, Alexa594 FP, 6 h | Potency, µM (titrated, usually from 57.7 µM), inactives show at the top dose activity, negative = inhibition, most hits filed as inhibitors | actives 0.39% (n = 280,000) | AID 1468; active = well fitted curve in the direction sought with a large enough effect; inconclusive = small, poorly fitted or top-dose-only effect, or another doubt; inactive = no such curve, though single readings can be large; an effect the other way counts as inactive or inconclusive; note: nearly all actives have a fitted effect of over 55% in size
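Quantitative HTS format: compounds meet 15 uM recombinant K18 P301L tau and Alexa 594-tau tracer in 100 mM sodium acetate pH 7; 20 uM heparin triggers fibrillization at 37 C over 6 hr; FP gives the signal.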
ALDH1A1 inh = blocks purified human ALDH1A1 activity; P00352; Purified ALDH1A1, NADH fluorescence, propionaldehyde substrate; Potency, µM (titrated, usually from 75.3 µM), for the others: top-dose activity, negative = inhibition, hits mostly inhibitors; actives 7.3% (n = 220,000);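 note: plate controls were no enzyme wells and a reference inhibitor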
Target sequence (P00352 whole entry, looked up): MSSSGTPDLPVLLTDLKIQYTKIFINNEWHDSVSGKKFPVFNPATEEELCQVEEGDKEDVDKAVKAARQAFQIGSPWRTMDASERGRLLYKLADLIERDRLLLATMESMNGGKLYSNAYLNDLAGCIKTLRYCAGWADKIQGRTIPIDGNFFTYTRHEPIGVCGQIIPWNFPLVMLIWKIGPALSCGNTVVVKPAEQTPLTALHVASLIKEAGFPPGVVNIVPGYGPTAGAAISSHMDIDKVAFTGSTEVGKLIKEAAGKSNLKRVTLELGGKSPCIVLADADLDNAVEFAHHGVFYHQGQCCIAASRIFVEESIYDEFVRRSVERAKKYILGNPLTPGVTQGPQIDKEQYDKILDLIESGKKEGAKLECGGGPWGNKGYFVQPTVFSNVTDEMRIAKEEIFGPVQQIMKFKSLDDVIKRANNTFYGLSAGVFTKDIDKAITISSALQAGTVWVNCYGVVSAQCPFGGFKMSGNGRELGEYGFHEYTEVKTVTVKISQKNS
KDM4E inh = JMJD2E (human) inhibition; B2RXH2; JMJD2E catalytic domain, FDH-coupled NADH fluorescence (FDH is formaldehyde dehydrogenase); Potency, µM (series often up to 57.1 µM), inactives show at the highest dose activity change, negative = inhibition, most hits filed as inhibitors; actives 1.6% (n = 230,000);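 note: 0% = wells with enzyme and -100% = buffer wells without enzyme; nearly all actives have a fitted effect of over 50% in size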
HPGD block = HPGD (human) dehydrogenase inhibition | P15428 | purified HPGD, NADH fluorescence kinetic, PGE2 substrate | Potency, µM, inactives show at the top dose activity change, negative = inhibition, actives largely listed as inhibitors | actives 4.3% (n = 150,000) | AID 894
Target sequence (P15428 whole entry, looked up): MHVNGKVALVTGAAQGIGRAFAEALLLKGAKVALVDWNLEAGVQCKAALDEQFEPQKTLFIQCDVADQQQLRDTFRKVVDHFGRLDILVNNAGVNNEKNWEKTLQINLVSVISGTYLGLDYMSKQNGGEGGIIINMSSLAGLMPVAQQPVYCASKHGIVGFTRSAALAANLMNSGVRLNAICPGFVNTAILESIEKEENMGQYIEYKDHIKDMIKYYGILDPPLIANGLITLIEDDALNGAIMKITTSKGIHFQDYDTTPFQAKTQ
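NADH formation kinetics: reaction with 30 uM PGE2 and 1 mM NAD+ (final), 20 nM enzyme, Tris-HCl pH 8 with Tween 20, after 15 min compound preincubation at room temperature. Fluorescence change, last versus first of five reads.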
Tau fluor counter = counter-screen for tau fibril formation inhibitors; tau K18 P301L Alexa594 fluorescence, heparin fibrillization; actives 0.93% (n = 280,000); Potency, µM (series often up to 57.7 µM), for inactives: at the top dose activity change, negative = decrease; AID 1463; active = well fitted curve in the direction sought with a large enough effect; inconclusive = small, poorly fitted or top-dose-only effect, or another doubt; inactive = no such curve, though single readings can be large; an effect the other way counts as inactive or inconclusive; note: nearly all actives have a fitted effect of over 55% in size
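Human K18 P301L tau (15 uM unlabeled plus 0.24 uM Alexa 594-labeled, final) in 100 mM sodium acetate pH 7 was mixed with compound and 20 uM heparin and incubated 6 hr at 37 C.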
Tau fibril ThT = tau fibrillization inhibition (ThT binding). AID 1460. recombinant tau K18 P301L (four-repeat tau fragment), heparin-induced fibrillization, ThT fluorescence. actives 2.1% (n = 270,000). Potency, µM (series often up to 57.4 µM), for the others: at the highest dose activity, negative = inhibition, hits mostly inhibitors. P10636; active = well fitted curve in the direction sought with a large enough effect; inconclusive = small, poorly fitted or top-dose-only effect, or another doubt; inactive = no such curve, though single readings can be large; an effect the other way counts as inactive or inconclusive; note: nearly all actives have a fitted effect of over 55% in size
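Tau K18 P301L fragment (15 uM unlabeled plus 0.24 uM Alexa 594-labeled) in 100 mM sodium acetate pH 7 with compound, fibrillization induced by 20 uM heparin for 6 hr at 37 C. Thioflavin T (30 uM) added, fluorescence read after 1 hr (ex 450, em 510 nm).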
The depositor's hits bear a star; ? = inconclusive; nt = no result given; [ ] = remark or other dose. Unless noted, calls come from the whole dose curve; as a rule, active = well fitted inhibition curve with a large enough effect (not every such curve was filed as active); inconclusive = small, poorly fitted or top-dose-only effect, or another doubt; inactive = no such curve, though single readings can be large or run the other way. Unless noted, % is set by controls: 0 for no effect and ±100 for the full control effect; potency is the fitted concentration of half-maximal effect.

SMILES | Tau fibril FP | ALDH1A1 inh | KDM4E inh | HPGD block | Tau fluor counter | Tau fibril ThT
N#C/C(=C\c1ccc(O)c(O)c1)C(=O)NCCCNC(=O)/C(C#N)=C/c1ccc(O)c(O)c1 | 8% | ? | 3.5µM* | 16µM* | ? | 10µM*
Cc1ccc(-n2c(O)c(/C=N/Nc3ccccc3)c(=O)[nH]c2=O)cc1C | -8% | 1% | ? | nt | -22% | -15%
COc1ccc(S(=O)(=O)NCCc2sc3nc(-c4ccc(C)cc4)nn3c2C)cc1F | ? | nt | nt | nt | -25% | 1%
N#Cc1c(/N=C/c2c(O)n(Cc3ccco3)c(=O)[nH]c2=O)sc2c1CCCC2 | ? | 28µM* | ? | -23% | -23% | 20µM*
CSc1ncc(/C=C2/C(=O)NC(=O)N(C3CCCCC3)C2=O)cn1 | -16% | 4% | 22µM* | ? | -18% | ?
CC1(C)C(C(=O)NN2C(=O)c3ccccc3C2=O)C1(C)C | -7% | 1% | 3% | -7% | -2% | -7%
O=C(O)C[C@H]1NCc2cc3ccccc3nc21 | nt | 8%[13.5 µM] | nt | -3% | nt | nt
COc1ccc(-n2c(=O)[nH]c3ccccc3c2=O)c(OC)c1 | 4% | 2% | -4% | -12% | -15% | -7%
COC(=O)C1=CO[C@@H](C)[C@@H]2CN3CCc4c([nH]c5cc(OC)ccc45)[C@@H]3C[C@H]12 | -8% | ? | ? | -20% | ? | 22µM*
Cc1c(O)c(=O)ccn1C | -10% | -2% | 7.9µM* | 0% | -9% | -13%
COc1ccc(CN2C(=O)NC(=O)/C(=C/c3ccc([N+](=O)[O-])o3)C2=O)cc1 | ? | 18µM* | -13% | nt | ? | 8.9µM*
Cc1cc(C)cc(NC(=O)CSc2oc(-c3cccs3)nc2S(=O)(=O)c2ccc(Br)cc2)c1 | -15% | nt | nt | nt | ? | -10%
CC(=O)c1cccc(OCC(O)CN2CC=C(c3ccccc3)CC2)c1 (configuration not stated) | -8% | 22µM* | 16µM* | -8% | -7% | ?
COc1cc(C=C2C(=O)NC(=O)NC2=O)cc(OC)c1OC | -14% | nt | ? | nt | -8% | ?
CCCCCC1CC(CC#CCN2CCOCC2)C(=O)O1 (configuration not stated) | 11% | 6.3µM* | ? | 0% | 3% | -6%
Clc1cccc(Cl)c1 | nt | -9% | nt | -10% | nt | nt
Cc1ccc(/C=C2\C(=O)NC(=O)N(CCc3ccc(F)cc3)C2=O)o1 | -11% | 5µM* | -25% | 3.5µM* | -6% | ?
CCCSC(=O)Cl | nt | -21% | nt | -8% | nt | nt
COc1ccc(N/N=C/c2c(O)n(-c3cccc(C)c3)c(=O)[nH]c2=O)cc1 | -13% | 3.2µM* | -26% | nt | -23% | ?
O=C1c2ccccc2C(=O)N1SC1CCCCC1 | ? | 1.4µM* | -2% | 2.2µM* | -2% | ?
O=C(O)CNC(=O)c1ccc([As](=O)(O)O)cc1 | nt | 4%[13.5 µM] | nt | -5% | nt | nt
O=C1NC(=O)C(=Cc2coc3ccc(O)cc3c2=O)C(=O)N1 | -8% | 3.5µM* | 18µM* | nt | -14% | ?
CC1(C)CC(=O)C(C=NCCN2CCN(C(=O)Cc3ccc(F)cc3)CC2)=C(O)C1 | -4% | 18µM* | -15% | -15% | 4% | -8%
C=C(C)CSc1nc2ncc(Cl)cc2[nH]1 | 1% | 5% | 4% | 13µM* | -2% | -13%
COc1cc2[nH]c(=S)n(-c3ccccc3)c(=O)c2cc1OC | 10% | 1.6µM* | -3% | nt | -5% | -1%
SMILES | Tau fibril FP | ALDH1A1 inh | KDM4E inh | HPGD block | Tau fluor counter | Tau fibril ThT
CCCc1cc(N2CCN(c3cccc(C)c3C)CC2)n2cnnc2n1 | -10% | nt | nt | nt | -6% | ?
CCn1c(C)cc(/C=C2\C(=O)NC(=O)N(c3ccccc3C)C2=O)c1C | -6% | -13% | -6% | nt | 0% | ?
CN1CCN(c2ccc(Cl)cc2N)CC1 | 10% | 10% | 8% | nt | 7% | 2%
Cc1nn(Cc2ccccc2)c2c1C(c1ccco1)C(C#N)=C(N)O2 (configuration not stated) | ? | 28µM* | -7% | -18% | -20% | ?
Cc1cc(C=C2C(=O)NC(=O)NC2=O)c(C)n1-c1cccnc1 | -8% | nt | -19% | nt | -3% | -13%
CCOP(=O)(OCC)C(O)c1ccccc1 (configuration not stated) | 6% | nt | -3% | nt | 4% | 5%
O=Cc1ccc2c(c1)OCO2 | nt | ? | nt | -8% | nt | nt
CC1(C)N=C(N)N=C(N)N1c1cccc(C(=O)Nc2ccc(S(=O)(=O)F)cc2)c1 | nt | -1%[13.5 µM] | nt | -3% | nt | nt
Cn1c(=O)c2c(nc(N/N=C/c3c(O)n(C4CCCCC4)c(=S)[nH]c3=O)n2C)n(C)c1=O | ? | nt | ? | nt | ? | 16µM*
O=C1/C(=C\c2ccc(Cl)cc2Cl)N2CCC1CC2 | ? | nt | 7% | nt | -10% | ?
[Cl-].[Cl-].[Hg+2] | nt | 0.14µM* | nt | 0.1µM* | nt | nt
CCOC(=O)C1CCN(/C=C2/C(=O)NC(=O)N(Cc3ccco3)C2=O)CC1 | ? | 3.5µM* | -6% | -14% | -12% | ?
Cc1cc(C=O)c(C)n1C(C)C | -3% | 14µM* | -4% | nt | -2% | 0%
ClCc1ccccn1 | nt | 2% | nt | -6% | nt | nt
c1ccc(CN2CCC3(CCc4ccccc43)CC2)cc1 | -7% | 11% | 4% | 0% | -16% | -10%
CN1CCN(c2ccc(/C=C3\C(=O)NC(=S)N(c4cccc(Br)c4)C3=O)o2)CC1 | -14% | ? | -6% | -10% | -19% | 16µM*
Cc1ccc(C=C2C(Cl)=C(Cl)C(Cl)=C2Cl)cc1 | ? | nt | -15% | nt | ? | 16µM*
C=C(C)C(=O)OCC1CO1 (configuration not stated) | nt | ? | nt | -9% | nt | nt
CN1C(=O)C(=Cc2ccc(OCCN(C)c3ccccn3)cc2)C(=O)N(C)C1=O | ? | 7.9µM* | ? | nt | -20% | ?
Cc1cc(C)c(C(=O)CN2CCOCC2)c(C)c1 | 2% | 10µM* | 3% | -10% | 4% | ?
CCOc1cc(/C=N/NC(=O)c2cccs2)ccc1OC(=O)N1CCOCC1 | -6% | -13% | -18% | -10% | -9% | ?
c1cncc(C2Nc3cccc4cccc(c34)N2)c1 | ? | nt | 5µM* | nt | 14µM*[quencher] | 13µM*

From PubChem
